Dicer processing: blocks human Dicer maturation of pre-miR-21; Q9UPY3; cat-ELCCA pre-miR-21 Dicer processing, chemiluminescence; stronger effect = higher value; z-score at 25 µM; 6% of 47,000 active; AID 1347074; in the data active = z-score above about 3, passing the limit was not always enough;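 also: plate controls were vehicle for no effect and no enzyme for full effect; higher signal means more uncleaved substrate so more Dicer inhibition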
An asterisk follows results filed as active. This excerpt belongs to a sample that is enriched for hits.

SMILES	Dicer processing
C=CCN1C(=O)NC2C1N(S(C)(=O)=O)CCN2S(C)(=O)=O (configuration not stated)	5.8*
CC1CN(C)c2ccccc2N(C)C1=O (configuration not stated)	-1.1
COC(=O)c1cccc(C(=O)Oc2ccc(OC)cc2)n1	0.13
CC(=O)c1ccc(NC(=O)CSCC(=O)O)cc1	4.3*
CCOC(=O)c1cn(C(=O)c2ccco2)nc1C(F)(F)F	0.86
CSc1nn(-c2ccccc2)cc1/C(N)=N/O	6*
C=CCNc1nc(CC(=O)OCC)cs1	0.98
Cc1ccc2ccc(C(Nc3ccccn3)c3ccc(Br)cc3)c(O)c2n1 (configuration not stated)	5.7*
COc1ccccc1C1N=C(N)Nc2nc3ccccc3n21 (configuration not stated)	34*
COc1ccc(NC(=O)CSc2nc(-c3cccs3)cc(C(F)(F)F)n2)cc1	-1.8
CCOc1ccc(/C=C2\N=C(SC)SC2=O)cc1	0.72
CN(C)c1ccc(-c2nnc(-c3ccccc3)o2)cc1	4.2*
COc1ccc(N2C(=O)C3C4c5ccccc5C(c5ccccc54)C3C2=O)cc1 (configuration not stated)	1.5
C=CCn1c(CSc2nc(-c3ccccc3)cn2-c2ccc(OC)cc2OC)n[nH]c1=S	3.4*
CC(C)CCNc1nc2c(c(=O)[nH]c(=O)n2C)n1CCO	1.4
COc1ccc(C(=O)c2oc3ccc4ccccc4c3c2C)cc1	-1.3
CC(C)CC(Nc1ncnc2ccccc12)C(=O)O (configuration not stated)	-0.34
O=C(c1cccs1)C(O)c1cccs1 (configuration not stated)	-0.15
COC(=O)c1ccc(C2c3c(oc4ccccc4c3=O)C(=O)N2c2ccc(C)cn2)cc1 (configuration not stated)	0.93
CCOC(=O)c1c(NC(=S)Nc2cc(C)ccn2)sc(C)c1C	-0.56
O=C(CSc1nc(-c2ccccc2)cn1-c1ccccc1)NC(=O)Nc1ccccc1	3.4*
CC(C)NC(=O)CSc1nnc(-c2ccc3ncccc3c2)n1C	3.1*
COc1cc(C2c3c(oc4ccc(Cl)cc4c3=O)C(=O)N2Cc2ccccc2Cl)ccc1O (configuration not stated)	1.4
CCN(CCS(=O)(=O)c1ccccc1)S(=O)(=O)c1ccc(C)cc1	4.5*
CCCCCCCCC(=O)Nc1nc2c(s1)CCc1cc(OC)ccc1-2	-0.7
SMILES	Dicer processing
CC(C)(C)CC(C)(C)NC(=O)C(Cl)Cl	-0.45
CCNc1[nH]c(=S)nc2sc3c(c12)CCC(C)C3 (configuration not stated)	0.26
Cn1c(=O)c2c(nc(N/N=C/c3c(Cl)cccc3Cl)n2Cc2ccccc2)n(C)c1=O	0.52
Cn1nc2sc3ccccc3n2c(=O)c1=O	-1.5
Cc1ccc(Cl)c(OCC(O)Cn2cnc3ccccc32)c1 (configuration not stated)	0.51
COc1cc(C2/C(=C(/O)c3ccc(Cl)cc3)C(=O)C(=O)N2CC(C)C)ccc1O (configuration not stated)	-1.2
O=C(OCc1ccc(Cl)cc1)c1cnc(Nc2cccc(C(F)(F)F)c2)nc1C(F)(F)F	0.1
O=C(O)CSCC(=O)Nc1ccccn1	8.4
CCOC(=O)CC1Sc2ccccc2N=C1SCC(=O)Nc1ccc(Cl)cc1 (configuration not stated)	-1.5
O=c1cc(-c2ccccc2)nc2cc(-c3ccccc3)[nH]n12	0.61
Cc1ccc(C2CC(=O)C3=C(C2)Nc2ccccc2NC3c2ccc3c(c2)OCO3)cc1 (configuration not stated)	-1.1
CCCCCn1c(Sc2nc3ccccc3c(C)c2C#N)n[nH]c1=O	2
O=C(COc1ccc(Cl)cc1)N1CCN(Cc2ccc3c(c2)OCO3)CC1	0.41
CCOC(=O)C1=C(C)N=C2SCCC(=O)N2C1c1ccc(OC(C)=O)c(OC)c1 (configuration not stated)	1.4
Cc1cc(Oc2nc3c(c(=O)n(C)c(=O)n3C)n2C)cc(C)c1Cl	3.8*
O=C(Nc1ccccc1F)C1Sc2nnc(-c3ccccc3)n2NC1c1ccccc1 (configuration not stated)	3
CCOC(=O)c1c(NC(=O)c2cc3ccccc3c(=O)o2)sc2c1CCC(CC)C2 (configuration not stated)	0.08
C#CCN1C(=O)C(O)(CC(=O)c2ccccc2)c2cc(Br)ccc21 (configuration not stated)	1.1
Cc1ccc(NC(c2ccccn2)c2ccc3cccnc3c2O)c(C)c1 (configuration not stated)	-1.2
Cc1ccc(S(=O)(=O)N2CCC(C(N)=O)(N3CCCCC3)CC2)cc1	-0.71
Nc1nc2c(c(=O)[nH]1)C(c1ccc(Br)cc1)CC(=O)N2 (configuration not stated)	-0.69
Cc1ccc(C(=O)c2cc(O)c(O)c([N+](=O)[O-])c2)cc1	8.4*
COc1ccccc1N1C(=O)CC(N2CCN(c3ccccn3)CC2)C1=O (configuration not stated)	-0.78
C=CCOc1cccc(C2c3c(oc4ccc(F)cc4c3=O)C(=O)N2c2cccc(C)n2)c1 (configuration not stated)	-0.61
COC(=O)c1sc(SC)c(C(C)=O)c1C	0.17
SMILES	Dicer processing
CCC(=O)Nc1nonc1-c1nc2ccccc2n1CCC(C)C	-2.5
COc1ccc(OC)c(C2CC(c3ccc(OC)c(OC)c3)=NN2S(=O)(=O)c2ccccc2)c1 (configuration not stated)	-1.3
O=C(CSc1nc2ccccc2nc1N1CCOCC1)NCc1ccco1	3.4*
Cc1onc(-c2c(Cl)cccc2Cl)c1C(=O)Oc1cccc2cccnc12	1.1
CN(C)/C=C1/N=C(c2ccccc2)OC1=O	1.1
CCCCOc1cccc(C2c3c(oc4ccccc4c3=O)C(=O)N2c2ccccn2)c1 (configuration not stated)	3.2*
O=C(O)c1cc(C(F)(F)F)ccc1Cl	2.1
CC1=C(C(=O)Nc2cccc(C)n2)C(c2ccsc2)C2=C(CC(C)(C)CC2=O)N1 (configuration not stated)	0.2
Cc1cc(=O)n(-c2ccc(Cl)c(Cl)c2)[nH]1	-2.9
O=[N+]([O-])c1ccc2c(c1)C(=NO)c1cc([N+](=O)[O-])ccc1-2	-0.89
CCC(C)NC(=O)CN1C(=O)c2cccc3cccc1c23 (configuration not stated)	0.41
COc1cc(NC(=O)Cn2nc(C(F)(F)F)c3c2CCC3)c(OC)cc1Cl	-0.28
O=C(Nc1ccc(Cl)cc1)Nc1csc([N+](=O)[O-])c1	-0.84
O=C(Cn1c(=O)oc2ccccc21)Nc1nnc(SCC(=O)N2CCCCC2)s1	1.1
COc1ccc(OC)c(NC(=O)CSc2nccn2C)c1	-1.3
CCCCCCCCNC(C)C(O)c1ccc(SC(C)C)cc1 (configuration not stated)	33
CC(C)n1c(NC2CCCCC2)nc2c1c(=O)[nH]c(=O)n2C	0.15
CC1=C(C(=O)OCc2ccccc2)C(c2cccc(O)c2)C2=C(CC(c3cccs3)CC2=O)N1 (configuration not stated)	1.6
Cc1cc(-c2ccccc2)nc2oc(C(=O)N/N=C/c3ccc(Cl)cc3Cl)c(N)c12	0.42
CC(C)Cn1c(=N)c(C#N)cc2c(=O)n3ccccc3nc21	-0.64
Cc1cc(Cl)cc2c1C(=O)/C(=C\c1ccccc1O)S2	5*
CC(=O)/C(N=Nc1ccc(C(F)(F)F)cc1)=C(\C)O	1.6
CCCn1c(CCC(=O)O)ccc1-c1cccs1	3*
CC1(C)OC(=O)C(=C2CCCCCN2)C(=O)O1	1.3
C=CCNC(=S)NNC(=O)c1cnn(-c2ccccc2)c1N	1.6
COc1ccc(SCCC(=O)NNS(=O)(=O)c2ccc(-c3ccccn3)s2)cc1	-1.7
COc1ccc(NC(=O)c2ccc([N+](=O)[O-])o2)cc1	1.9
